According to PubChem BioAssay (NCATS):
Unmarked numbers belong to inactive results. Records with an inconclusive call do not appear. Calls of active or inactive are those of the source. Unless noted, calls follow the shape of the dose curve; as a rule, active = well fitted curve in either direction with a large enough effect (not every such curve was filed as active); inconclusive = small, poorly fitted or top-dose-only effect, or another doubt; inactive = flat fitted curve, though single readings scatter.

What was measured:
[1] = target: Lysosomal acid glucosylceramidase (Homo sapiens) (UniProt P04062); assay: Glucocerebrosidase-p2 (AID 348; in the data active = potency below about 10 µM; also: potency is read from the fitted curve at half-maximal effect); conditions: purified GBA, blue fluorogenic substrate, 40 min
Chain of Lysosomal acid glucosylceramidase (Homo sapiens) (P04062 whole entry, looked up): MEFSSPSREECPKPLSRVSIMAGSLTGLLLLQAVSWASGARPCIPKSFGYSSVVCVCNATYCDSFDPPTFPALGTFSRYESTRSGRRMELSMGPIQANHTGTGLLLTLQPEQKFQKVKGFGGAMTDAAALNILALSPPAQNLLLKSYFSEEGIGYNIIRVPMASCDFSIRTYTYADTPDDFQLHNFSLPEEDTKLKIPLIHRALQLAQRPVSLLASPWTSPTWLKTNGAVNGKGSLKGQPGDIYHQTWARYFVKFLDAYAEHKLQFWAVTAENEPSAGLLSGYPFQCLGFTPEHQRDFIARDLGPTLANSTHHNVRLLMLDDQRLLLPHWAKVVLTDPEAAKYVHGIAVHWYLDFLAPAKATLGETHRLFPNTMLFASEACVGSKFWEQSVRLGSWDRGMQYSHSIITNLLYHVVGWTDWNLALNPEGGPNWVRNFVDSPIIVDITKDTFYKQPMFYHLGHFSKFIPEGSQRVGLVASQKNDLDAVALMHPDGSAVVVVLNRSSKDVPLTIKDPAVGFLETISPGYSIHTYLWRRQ
Summary of the method: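 Compounds titrated from 0.6 nM upwards against 0.2 nM enzyme in pH 5.9 citric acid/KH2PO4, taurocholate, tween-20; blue fluorogenic substrate 80 uM, 40 min room temperature, stopped and read Ex 365/Em 440 for AC50.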

[2] = AP1 Signaling Pathway (AID 357); conditions: ME-180 AP-1-bla reporter, EGF-induced, beta-lactamase ratio, 5 h; at 7.69 µM (top of the series) unless noted;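 also: ME-180 reporter cells stimulated with EGF at its EC50 level; % is scaled to controls: 0 for no effect and ±100 for the full control effect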
Summary of the method: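 Read-out was the 460nm/530nm emission ratio (excitation 405nm) after CCF4 loading for 2.5 hours at room temperature. Cells carried an AP-1-driven beta-lactamase reporter, were stimulated with EC50 EGF plus compound for 5 hours, and AC50 values came from titrations.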

[3] = target: Cytochrome P450 1A2 (Homo sapiens) (UniProt P05177); assay: p450-cyp1a2 (AID 410; calls by dose curve; also: potency is read from the fitted curve at half-maximal effect;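 as to activity change, negative = inhibition: -100% = full effect of reference inhibitor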); conditions: recombinant CYP1A2, luciferin-ME demethylation, luminescence; series mostly up to 11.4 µM
Chain of Cytochrome P450 1A2 (Homo sapiens) (P05177 whole entry, looked up): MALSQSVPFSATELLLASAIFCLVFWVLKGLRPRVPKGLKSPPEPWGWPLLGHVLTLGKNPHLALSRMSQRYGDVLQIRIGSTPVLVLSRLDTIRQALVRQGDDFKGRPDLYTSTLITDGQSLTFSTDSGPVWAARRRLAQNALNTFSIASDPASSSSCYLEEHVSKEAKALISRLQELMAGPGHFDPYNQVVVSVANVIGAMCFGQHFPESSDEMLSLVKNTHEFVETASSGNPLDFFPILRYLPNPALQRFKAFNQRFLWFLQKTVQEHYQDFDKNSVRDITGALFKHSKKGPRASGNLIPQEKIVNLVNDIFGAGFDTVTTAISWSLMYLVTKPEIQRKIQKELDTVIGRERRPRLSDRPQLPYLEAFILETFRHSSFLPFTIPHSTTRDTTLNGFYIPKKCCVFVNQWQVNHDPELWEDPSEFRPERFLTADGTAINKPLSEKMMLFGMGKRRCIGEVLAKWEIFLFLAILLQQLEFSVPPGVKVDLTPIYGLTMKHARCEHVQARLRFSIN
Summary of the method: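 Human CYP1A2 (20nM) demethylated Luciferin-ME at its Km (100uM) in 100mM KPO4. After 10 min compound preincubation, NADPH regeneration ran the reaction 60 min at room temperature. Luciferin was read by luminescence, normalized to 57 uM furafylline.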

[4] = NFAT Signaling Pathway (AID 444); conditions: Jurkat NFAT-bla M1, carbachol, beta-lactamase ratio, 5 h; at 7.69 µM (top of the series) unless noted;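 also: carbachol stimulus at about its EC50 of 1 µM final; % is scaled to controls: 0 for no effect and ±100 for the full control effect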
Summary of the method: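 Jurkat cells carrying an NFAT-driven β-lactamase reporter and co-transfected muscarinic M1 receptor were treated with compound plus carbachol (1 uM final, an EC50 level) for 5 h at 37 °C. CCF4 loading followed for 1 h at RT; 460/530 nm ratio gave %activity.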

[5] = Stat Signaling Pathway (AID 446); conditions: ME-180 SIE beta-lactamase reporter, IL-6 stimulated, 5 h; at 7.69 µM (top of the series) unless noted;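 also: ME-180 cervical cancer cells given 40 pM IL-6 alongside compound; SIE-controlled beta-lactamase reporter measured as 460/530 nm FRET emission ratio; % is scaled to controls: 0 for no effect and ±100 for the full control effect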
Summary of the method: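 Reporter line: ME-180 cervical carcinoma, SIE-beta-lactamase. Treatment: compound with 40 pM IL-6, 5 hrs, 37 C, in low-serum OPTI-MEM with 10 mM HEPES pH 7.3. Detection: 460/530 nm fluorescence.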

[6] = target: Glucocorticoid receptor (Homo sapiens) (UniProt P04150); assay: GR-GFP Redistribution (AID 450;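 active = compounds whose dose series gives a full or clear partial fitted curve of increased nuclear translocation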; also: potency is read from the fitted curve at half-maximal effect); conditions: U2OS GR-GFP nuclear translocation, laser cytometry, 2 h
Chain of Glucocorticoid receptor (Homo sapiens) (P04150 whole entry, looked up, the tested form may be a part): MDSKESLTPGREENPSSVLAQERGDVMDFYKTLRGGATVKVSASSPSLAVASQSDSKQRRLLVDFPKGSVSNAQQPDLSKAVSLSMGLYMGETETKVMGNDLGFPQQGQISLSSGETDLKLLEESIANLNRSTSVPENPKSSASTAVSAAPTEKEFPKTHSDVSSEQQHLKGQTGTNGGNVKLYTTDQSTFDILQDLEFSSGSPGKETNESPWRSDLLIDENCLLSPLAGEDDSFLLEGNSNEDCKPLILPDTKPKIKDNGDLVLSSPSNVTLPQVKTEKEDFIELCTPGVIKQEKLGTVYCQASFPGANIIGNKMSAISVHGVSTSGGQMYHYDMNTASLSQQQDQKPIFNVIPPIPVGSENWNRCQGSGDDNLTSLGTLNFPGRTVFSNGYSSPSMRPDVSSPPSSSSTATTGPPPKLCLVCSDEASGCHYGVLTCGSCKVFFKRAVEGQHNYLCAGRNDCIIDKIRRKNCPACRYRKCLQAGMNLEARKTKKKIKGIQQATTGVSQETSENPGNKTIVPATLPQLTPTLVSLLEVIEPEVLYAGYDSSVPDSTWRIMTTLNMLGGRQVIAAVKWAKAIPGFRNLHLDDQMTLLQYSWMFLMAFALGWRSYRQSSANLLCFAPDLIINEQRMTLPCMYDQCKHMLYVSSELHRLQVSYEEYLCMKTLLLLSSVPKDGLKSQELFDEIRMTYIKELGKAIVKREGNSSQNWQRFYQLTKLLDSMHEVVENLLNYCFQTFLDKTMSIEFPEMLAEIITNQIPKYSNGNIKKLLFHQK

[7] = target: Glucocorticoid receptor (Homo sapiens) (UniProt P04150); assay: GR-EFC Redistribution (AID 451; calls by dose curve; also: potency is read from the fitted curve at half-maximal effect); conditions: CHO-K1 GR-EFC translocation, beta-gal luminescence, 2 h
Summary of the method: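 CHO-K1 cells stably expressing nuclear-localized β-gal enzyme acceptor and GR fused C-terminally to the enzyme donor fragment; ligand-driven nuclear translocation restores β-gal by complementation. Compounds titrated up to 46 uM final, 2 h at 37 °C; luminescence read.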

[8] = target: Mitogen-activated protein kinase 10 (Mus musculus) (UniProt Q61831); assay: JNK3 AlphaScreen Assay (AID 530); conditions: JNK3 lysate, c-Jun phosphorylation; series mostly up to 11.4 µM;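 also: kinase came from lysate of stimulated human HepG2 cells; signal reports phosphorylation of biotinylated GST-cJun 1-79 at Ser73 with 10 µM ATP; % is scaled to controls: 0 for no effect and ±100 for the full control effect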
Summary of the method: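 JNK3 came from HepG2 lysates pre-activated with IL-1beta and TNF-alpha and phosphorylated biotinylated GST-cJun (1-79) at 10 uM ATP, pH 7.6, room temperature. Compounds were titrated. AlphaScreen signal used anti-phospho-cJun (Ser73) antibody.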

[9] = target: 3',5'-cyclic-AMP phosphodiesterase 4B (Homo sapiens) (UniProt Q07343); assay: qHTS Assay for Inhibitors of PDE-IV (AID 607; active = well fitted activation curve with a large enough effect in the main read-out, with a control signal flat, not every such curve was filed as active; also: % of control where 0% means no effect); conditions: HEK293 ACTOne CNG channel cells, membrane potential fluorescence; series mostly up to 22.9 µM
Chain of 3',5'-cyclic-AMP phosphodiesterase 4B (Homo sapiens) (Q07343 whole entry, looked up): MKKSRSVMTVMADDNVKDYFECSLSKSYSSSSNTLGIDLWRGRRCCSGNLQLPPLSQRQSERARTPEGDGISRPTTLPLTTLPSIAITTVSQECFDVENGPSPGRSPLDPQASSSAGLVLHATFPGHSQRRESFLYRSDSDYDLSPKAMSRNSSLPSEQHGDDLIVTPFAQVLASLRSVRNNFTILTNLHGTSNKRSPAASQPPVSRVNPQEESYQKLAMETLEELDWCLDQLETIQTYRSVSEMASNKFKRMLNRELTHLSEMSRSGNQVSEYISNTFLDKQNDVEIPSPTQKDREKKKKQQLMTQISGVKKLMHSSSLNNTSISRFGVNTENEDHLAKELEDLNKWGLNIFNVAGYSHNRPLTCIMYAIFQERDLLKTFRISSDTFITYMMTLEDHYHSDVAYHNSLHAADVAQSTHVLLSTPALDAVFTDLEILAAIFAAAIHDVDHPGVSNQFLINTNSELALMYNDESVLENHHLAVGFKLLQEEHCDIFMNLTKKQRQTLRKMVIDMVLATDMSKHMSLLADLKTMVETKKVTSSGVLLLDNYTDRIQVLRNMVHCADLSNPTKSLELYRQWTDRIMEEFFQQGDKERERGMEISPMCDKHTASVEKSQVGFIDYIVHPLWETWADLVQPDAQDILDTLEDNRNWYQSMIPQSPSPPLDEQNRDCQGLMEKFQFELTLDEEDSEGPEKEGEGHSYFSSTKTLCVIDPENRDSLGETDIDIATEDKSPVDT
Summary of the method: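 Cell-based read-out of cAMP via a modified cyclic nucleotide-gated channel and membrane potential dye (535/590 nm) in HEK293 cells expressing PDE4 endogenously. Compounds tested up to 22.9 uM final; 100 uM RO 20-1724 reference.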

[10] = target: Cytochrome P450 2C9 (Homo sapiens) (UniProt P11712); assay: qHTS Assay for Inhibitors and Substrates of Cytochrome P450 2C9 (AID 883; active = well fitted curve in the direction sought with a large enough effect; an effect the other way counts as inactive or inconclusive; also: nearly all actives have a fitted effect of over 60% in size; also: potency is read from the fitted curve at half-maximal effect); conditions: recombinant CYP2C9, luciferin-H luminescence, 60 min; series mostly up to 11.4 µM
Chain of Cytochrome P450 2C9 (Homo sapiens) (P11712 whole entry, looked up): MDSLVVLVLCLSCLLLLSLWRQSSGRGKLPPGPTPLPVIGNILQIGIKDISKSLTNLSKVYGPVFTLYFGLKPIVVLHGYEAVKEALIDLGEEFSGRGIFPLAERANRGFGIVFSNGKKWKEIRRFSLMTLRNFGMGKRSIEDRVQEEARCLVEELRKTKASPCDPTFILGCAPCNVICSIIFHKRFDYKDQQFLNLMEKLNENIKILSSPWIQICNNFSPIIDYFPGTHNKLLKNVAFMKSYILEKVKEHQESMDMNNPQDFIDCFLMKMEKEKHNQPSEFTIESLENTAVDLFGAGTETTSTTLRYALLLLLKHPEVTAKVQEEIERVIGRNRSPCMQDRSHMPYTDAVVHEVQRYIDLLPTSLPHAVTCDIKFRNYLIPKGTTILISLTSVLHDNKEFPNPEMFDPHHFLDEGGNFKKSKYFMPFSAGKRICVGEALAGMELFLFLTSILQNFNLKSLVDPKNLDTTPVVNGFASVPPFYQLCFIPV
Summary of the method: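 Human CYP2C9 (10nM) hydroxylated Luciferin-H (100uM, at its KM) to luciferin in 25mM KPO4. Compound was preincubated 10 min at 37C, then NADPH regeneration started a 60 min reaction at 37C. Luminescence was read after detection reagent, normalized to 57uM sulphaphenazole.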

[11] = target: Cytochrome P450 3A4 (Homo sapiens) (UniProt P08684); assay: qHTS Assay for Inhibitors and Substrates of Cytochrome P450 3A4 (AID 884; active = well fitted curve in the direction sought with a large enough effect; an effect the other way counts as inactive or inconclusive; also: nearly all actives have a fitted effect of over 50% in size; also: potency is read from the fitted curve at half-maximal effect); conditions: recombinant CYP3A4, Luciferin-PPXE luminescence; series mostly up to 57.1 µM
Chain of Cytochrome P450 3A4 (Homo sapiens) (P08684 whole entry, looked up): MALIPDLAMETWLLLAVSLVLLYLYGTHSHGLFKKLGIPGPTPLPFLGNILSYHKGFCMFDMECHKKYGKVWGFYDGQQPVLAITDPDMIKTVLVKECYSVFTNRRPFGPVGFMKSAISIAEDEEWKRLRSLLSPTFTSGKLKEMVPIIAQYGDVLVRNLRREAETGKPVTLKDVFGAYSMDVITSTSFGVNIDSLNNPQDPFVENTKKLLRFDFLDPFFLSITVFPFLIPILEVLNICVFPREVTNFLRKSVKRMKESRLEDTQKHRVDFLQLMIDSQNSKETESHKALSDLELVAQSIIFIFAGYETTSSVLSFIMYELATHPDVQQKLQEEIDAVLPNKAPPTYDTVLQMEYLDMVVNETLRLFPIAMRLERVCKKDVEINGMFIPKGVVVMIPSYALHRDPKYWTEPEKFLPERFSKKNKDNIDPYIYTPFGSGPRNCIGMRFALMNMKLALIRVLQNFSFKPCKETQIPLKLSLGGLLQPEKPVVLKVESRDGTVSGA
Summary of the method: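 20 nM human CYP3A4 with 25 uM Luciferin-PPXE (at KM) in 200 mM KPO4, preincubated 10 min with compound; NADPH regeneration started a 60 min RT reaction. Luciferin detected by luminescence, normalized to 57 uM ketoconazole as full inhibition.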

[12] = target: Cytochrome P450 3A4 (Homo sapiens) (UniProt P08684); assay: qHTS Assay for Activators of Cytochrome P450 3A4 (AID 885; active = well fitted curve in the direction sought with a large enough effect; an effect the other way counts as inactive or inconclusive; also: nearly all actives have a fitted effect of over 65% in size); conditions: recombinant CYP3A4, Luciferin-PPXE luminescence, 60 min; series mostly up to 11.4 µM
Summary of the method: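 Signal was normalized against complete inhibition by 57 uM ketoconazole. The reaction used 20nM CYP3A4 with 25uM Luciferin-PPXE, 10-min compound preincubation and a 60-min NADPH-supported step at RT.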

[13] = target: Cytochrome P450 2D6 (Homo sapiens) (UniProt P10635); assay: qHTS Assay for Inhibitors and Substrates of Cytochrome P450 2D6 (AID 891; active = well fitted curve in the direction sought with a large enough effect; an effect the other way counts as inactive or inconclusive; also: nearly all actives have a fitted effect of over 60% in size; also: potency is read from the fitted curve at half-maximal effect); conditions: recombinant CYP2D6, luciferin-ME EGE luminescence; series mostly up to 11.4 µM
Chain of Cytochrome P450 2D6 (Homo sapiens) (P10635 whole entry, looked up): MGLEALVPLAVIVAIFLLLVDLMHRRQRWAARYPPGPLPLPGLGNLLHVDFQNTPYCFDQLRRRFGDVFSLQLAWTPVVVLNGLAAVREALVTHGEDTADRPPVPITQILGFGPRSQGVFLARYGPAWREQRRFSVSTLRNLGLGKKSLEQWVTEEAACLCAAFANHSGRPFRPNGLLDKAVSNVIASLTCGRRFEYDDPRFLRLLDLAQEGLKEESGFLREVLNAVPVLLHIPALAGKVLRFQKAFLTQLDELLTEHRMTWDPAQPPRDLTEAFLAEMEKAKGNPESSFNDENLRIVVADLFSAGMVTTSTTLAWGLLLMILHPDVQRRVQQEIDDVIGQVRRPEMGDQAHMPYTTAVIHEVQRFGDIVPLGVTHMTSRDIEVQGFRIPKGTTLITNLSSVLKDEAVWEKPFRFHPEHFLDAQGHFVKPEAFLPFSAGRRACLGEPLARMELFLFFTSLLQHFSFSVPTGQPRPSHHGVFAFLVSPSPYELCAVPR
Summary of the method: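 Human CYP2D6 (5 nM) with 30 uM Luciferin-ME EGE (at Km) in 100 mM KPO4, compound preincubated 10 min, then NADPH regeneration system for 60 min at room temperature. Luciferin read by luminescence; normalized to 1.43 uM quinidine.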

[14] = target: Cytochrome P450 2C19 (Homo sapiens) (UniProt P33261); assay: qHTS Assay for Inhibitors and Substrates of Cytochrome P450 2C19 (AID 899; active = well fitted curve in the direction sought with a large enough effect; an effect the other way counts as inactive or inconclusive; also: nearly all actives have a fitted effect of over 60% in size; also: potency is read from the fitted curve at half-maximal effect); conditions: recombinant CYP2C19, luciferin-H EGE luminescence; series mostly up to 11.4 µM
Chain of Cytochrome P450 2C19 (Homo sapiens) (P33261 whole entry, looked up): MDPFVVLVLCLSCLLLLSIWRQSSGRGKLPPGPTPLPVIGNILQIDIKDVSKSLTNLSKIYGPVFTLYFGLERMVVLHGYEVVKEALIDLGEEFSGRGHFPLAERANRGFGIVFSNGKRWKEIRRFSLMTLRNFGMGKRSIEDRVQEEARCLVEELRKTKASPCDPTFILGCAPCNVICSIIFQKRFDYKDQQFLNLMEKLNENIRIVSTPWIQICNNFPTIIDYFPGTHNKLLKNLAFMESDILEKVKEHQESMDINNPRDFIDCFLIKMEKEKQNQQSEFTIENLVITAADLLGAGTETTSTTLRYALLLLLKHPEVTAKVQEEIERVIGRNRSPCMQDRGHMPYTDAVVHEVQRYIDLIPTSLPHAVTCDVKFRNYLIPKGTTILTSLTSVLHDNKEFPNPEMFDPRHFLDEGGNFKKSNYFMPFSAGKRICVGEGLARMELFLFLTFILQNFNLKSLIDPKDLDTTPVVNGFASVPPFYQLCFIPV
Summary of the method: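 Human CYP2C19 (5nM) with Luciferin-H EGE at 10uM (its KM) in 50mM KPO4 was preincubated with compound for 10 min at 37C. NADPH regeneration started a 60 min 37C reaction. Luciferin was read by luminescence, normalized to 57uM ketoconazole.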

| Structure (SMILES) | Potency [1] [µM] | activity change, negative = inhibition [2] [%] | activity change, negative = inhibition [3] | activity change, negative = inhibition [4] [%] | activity, negative = inhibition [5] [%] | Potency [6] [µM] | Potency [7] [µM] | Potency [8] | Potency [9] | Potency [3] | Potency [10] | Potency [11] | Potency [12] | Potency [13] | Potency [14] | activity change, negative = inhibition [11] |
| --- | --- | --- | --- | --- | --- | --- | --- | --- | --- | --- | --- | --- | --- | --- | --- | --- |
| Cn1c(C[C@@H](O)c2nc3ccccc3n2C)nc2ccccc21 | > 11.4 | 11.7 | -2.6% [at 2.29 µM] | 13.3 | 8.01 | > 46 | > 9.22 | inactive | inactive |  |  |  |  |  |  |  |
| N[C@@H](Cc1[nH]nc2ccccc12)C(=O)O | > 11.4 | 5.54 |  | -12.5 | -0.642 | > 46 | > 9.22 | inactive | inactive | inactive |  |  |  |  |  |  |
| O=c1[nH]c(=S)[nH]c2c1CN(CCCN1CCOCC1)CN2 | > 11.4 | 3.35 | -13.5% [at 2.29 µM] | 4.33 | 4.09 | > 46 | > 9.22 | inactive | inactive |  |  |  |  |  |  |  |
| CCOc1ccccc1/C=C(\C#N)C(N)=O | > 11.4 | 3.2 |  | -1.04 | 4.29 | > 46 | > 9.22 | inactive | inactive | 2 µM (active) | inactive |  |  |  |  |  |
| NC(=O)NC(=O)[C@H]1CCCC[C@@H]1C(=O)O | > 11.4 | 7.05 |  | -5.46 | 17.8 | > 46 | > 9.22 | inactive | inactive | inactive |  |  |  |  |  |  |
| O=C(N/N=C\c1ccc2c(c1)CCC2)c1ccccc1O | > 11.4 | -5.97 |  | 20.6 | -2.26 | > 46 | > 9.22 | inactive | inactive | 2 µM (active) | inactive |  |  |  |  |  |
| O=C(O)c1cc(N=Cc2ccccc2O)cc(C(=O)O)c1 | > 11.4 | -3.29 |  | 17.2 | -4.46 | > 46 | > 9.22 | inactive | inactive | inactive |  |  |  |  |  |  |
| O=C(O)c1ccccc1CN1CCC[C@@H](C(=O)O)C1 | > 11.4 | -3.95 |  | 12.7 | 8.09 | > 46 | > 9.22 | inactive | inactive | inactive |  |  |  |  |  |  |
| COc1ccc(/C=C(\C#N)C(N)=O)c(OC)c1 | > 11.4 | 2.38 |  | 17.1 | 3.37 | > 46 | > 9.22 | inactive | inactive | 1.58 µM (active) | inactive | 2.51 µM (active) | inactive |  |  |  |
| O=C(Nc1cccc2ccccc12)c1ccccc1 | > 11.4 | -4.06 |  | -11.4 | 3.33 | > 46 | > 9.22 | inactive | inactive | 3.98 µM (active) | inactive | 3.16 µM (active) |  |  |  |  |
| S=C1N[C@H](c2ccccc2)N[C@H](c2ccccc2)S1 | > 11.4 | -0.71 |  | -21.2 | -1.19 | > 46 | > 9.22 | inactive | inactive | 3.16 µM (active) | 2 µM (active) |  | inactive | 3.98 µM (active) | 3.98 µM (active) |  |
| O=C(O)CSC1=NCCN1 | > 11.4 | 17 |  | 7.29 | 4.64 | > 46 | > 9.22 | inactive | inactive | inactive | inactive |  |  | inactive | inactive | 7.95% [at 11.4 µM] |
| O=C(O)/C(=C\c1ccccc1)Cc1ccccc1 | > 11.4 | -5.32 |  | 3.67 | 5.03 | > 46 | > 9.22 | inactive | inactive | inactive |  |  |  |  |  | 30.2% [at 11.4 µM] |
| Clc1ccc(CSCCc2ccncc2)cc1Cl | > 11.4 | -26.7 |  | 2.37 | 5.37 | > 46 | > 9.22 | inactive | inactive | 0.316 µM (active) | 0.0794 µM (active) |  |  | 0.316 µM (active) |  |  |
